SMILES strings stand for the structures. This is part of a sample that, as a whole, favours compounds with a hit. Of some 83,000 tested, about 20% had one in any assay.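 Step 1: grow cells in 96-well plates. Step 2: add test compound at a single concentration. Step 3: incubate 48 h. Step 4: record percent growth.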 Values without a mark were called inactive. Calls of active or inactive are those of the source. Rule for the calls: active = growth percent below 10; inactive = the rest.

Among the test systems are SK-MEL-2 melanoma; EKVX NSCLC; SN12C renal; UO-31 renal; TK-10 renal; ACHN renal; CAKI-1 renal; A498 renal; CCRF-CEM leukemia; MOLT-4 leukemia; SR leukemia; RPMI-8226 leukemia; OVCAR-8 ovarian; OVCAR-5 ovarian; OVCAR-4 ovarian; SK-OV-3 ovarian; IGROV1 ovarian; OVCAR-3 ovarian; HS 578T breast; NCI/ADR-RES ovarian.
Holding throughout (test): NCI-60 one-dose screen, 48 h (100 = growth as untreated, 0 = no growth, -100 = all killed)
What all share (details): 10 µM unless noted

Take `CC(C)CN1C(=O)/C(=C\C(=O)c2cc3ccccc3oc2=O)c2ccccc21`: the growth in the test on SK-MEL-2 melanoma was 101%; with EKVX NSCLC, 94.7%; in the test with SN12C renal, 89.9%; in the test with UO-31 renal it was 52.1%; in the test with TK-10 renal it was 98.2%; with ACHN renal it was 30.6%. The growth is 81.2% with CAKI-1 renal; 149% with A498 renal; 37.2% in the test on CCRF-CEM leukemia; 40% in the test on MOLT-4 leukemia; 34.6% in the test on SR leukemia; 85.4% with RPMI-8226 leukemia. The growth is 97.7% with OVCAR-8 ovarian; 111% in the test with OVCAR-5 ovarian; 87.3% with OVCAR-4 ovarian; 104% in the test on SK-OV-3 ovarian; 87.7% in the test with IGROV1 ovarian; 51.1% in the test with OVCAR-3 ovarian. Further, the growth in the test on HS 578T breast is 102%; with NCI/ADR-RES ovarian it was 95.8%.

Regarding `Cn1cc(-c2cc(N)n3nc(-c4c[nH]c5ccccc45)cc3n2)c2cc(Cl)ccc21`, the growth was -64.6% (active) in the test on SK-MEL-2 melanoma; -77% (active) in the test on EKVX NSCLC; -81.2% (active) with SN12C renal; -80.1% (active) in the test with UO-31 renal; -90.2% (active) in the test on TK-10 renal; -75.6% (active) in the test with ACHN renal. For the same molecule, the growth in the test on CAKI-1 renal is -63.6% (active); in the test with A498 renal, -59.1% (active); in the test with CCRF-CEM leukemia, -16.2% (active); in the test on MOLT-4 leukemia it was 6.43% (active); with SR leukemia, 20%; in the test with RPMI-8226 leukemia, -7.08% (active). In addition, the growth in the test with OVCAR-8 ovarian was -63.7% (active); with OVCAR-5 ovarian, -65.9% (active); in the test with OVCAR-4 ovarian, -29.3% (active); with SK-OV-3 ovarian, -61.4% (active); in the test with IGROV1 ovarian it was -65.5% (active); in the test with OVCAR-3 ovarian it was -52.5% (active). For the same molecule, the growth with HS 578T breast was -21.2% (active); in the test with NCI/ADR-RES ovarian, -12.8% (active).

`Cc1ccc2nc(SCc3ccccc3F)n(-c3ccccc3)c(=O)c2c1`: the growth was 102% in the test on SK-MEL-2 melanoma; 59.9% with EKVX NSCLC; 90.6% in the test on SN12C renal; 83.7% with UO-31 renal; 90.2% in the test on TK-10 renal; 92.9% in the test on ACHN renal. Besides, the growth in the test with CAKI-1 renal is 83.3%; with A498 renal, 137%; in the test on CCRF-CEM leukemia, 73%; in the test on MOLT-4 leukemia it was 73.3%; with SR leukemia, 109%; in the test with RPMI-8226 leukemia, 93.4%. Besides, the growth was 100% with OVCAR-8 ovarian; 116% in the test with OVCAR-5 ovarian; 98.9% in the test on OVCAR-4 ovarian; 118% in the test on SK-OV-3 ovarian; 105% with IGROV1 ovarian; 115% in the test on OVCAR-3 ovarian. The growth in the test on HS 578T breast was 96.3%; with NCI/ADR-RES ovarian, 89%.

Turning to `CN(C)c1nc(NCCNS(=O)(=O)c2ccc(C(=O)/C=C/c3ccc(Cl)cc3)cc2)nc(N2CCOCC2)n1`, the growth was 68.9% with SK-MEL-2 melanoma; 49.6% in the test on EKVX NSCLC; 53.4% with SN12C renal; -61% (active) with UO-31 renal; 62.5% with TK-10 renal; 21.8% in the test with ACHN renal. Besides, the growth in the test on CAKI-1 renal was -61.2% (active); in the test on A498 renal, 87.6%; with CCRF-CEM leukemia, 3.45% (active); with MOLT-4 leukemia, 3.71% (active); in the test with SR leukemia it was -12.8% (active); in the test on RPMI-8226 leukemia, -22.8% (active). The growth is 12.8% with OVCAR-8 ovarian; 55.4% in the test on OVCAR-5 ovarian; 60% with OVCAR-4 ovarian; 73.9% in the test with SK-OV-3 ovarian; -71.2% (active) in the test on IGROV1 ovarian; -9.86% (active) with OVCAR-3 ovarian. For the same molecule, the growth was 62% in the test on HS 578T breast and 25.5% in the test with NCI/ADR-RES ovarian.

Consider `Cc1ccc(N=Nc2c(N)nn3c(-c4cc5cc(Br)ccc5oc4=O)ccnc23)cc1`, for which the growth is 108% in the test with SK-MEL-2 melanoma; 72.2% with EKVX NSCLC; 35.6% with SN12C renal; 79.8% with UO-31 renal; 81.9% in the test with TK-10 renal; 54.4% in the test on ACHN renal. In addition, the growth is 80.8% in the test with CAKI-1 renal; 51.9% in the test on A498 renal; 99.8% in the test with CCRF-CEM leukemia; 98.6% in the test on MOLT-4 leukemia; 50.2% in the test on SR leukemia; 93.5% in the test with RPMI-8226 leukemia. The growth with OVCAR-8 ovarian was 54%; with OVCAR-5 ovarian it was 54.8%; in the test with OVCAR-4 ovarian, 102%; with SK-OV-3 ovarian it was 98.6%; in the test on IGROV1 ovarian, 45.2%; in the test with OVCAR-3 ovarian it was 108%. Also, the figures for the growth in the test with HS 578T breast and in the test on NCI/ADR-RES ovarian were 69.4% and 29%, respectively.

As to `N#CC1=C(c2cccs2)Nc2c(c(-c3ccccc3)nn2-c2ccccc2)C12C(=O)Nc1ccccc12` (stereo not given), the growth in the test on SK-MEL-2 melanoma is 90.1%; in the test on EKVX NSCLC, 14.8%; in the test on SN12C renal it was 55.3%; with UO-31 renal, 18.2%; in the test with TK-10 renal it was 18.1%; with ACHN renal it was -26.9% (active). In addition, the growth with CAKI-1 renal is 63.4%; in the test with A498 renal, -14.9% (active); with CCRF-CEM leukemia, 6.02% (active); in the test with MOLT-4 leukemia it was 15%; in the test with SR leukemia, 1.46% (active); with RPMI-8226 leukemia it was 34.5%. Also, the growth in the test on OVCAR-8 ovarian was 24.2%; in the test on OVCAR-5 ovarian, 57.7%; in the test on OVCAR-4 ovarian, 29.2%; with SK-OV-3 ovarian it was 28.4%; in the test on IGROV1 ovarian, 50.7%; in the test on OVCAR-3 ovarian, 12.7%. For the same molecule, the growth was 4.59% (active) with HS 578T breast and 61.6% in the test with NCI/ADR-RES ovarian.

In the case of `Cc1ccc(-c2cc(C(=O)N=Nc3c(O)[nH]c4ccc(F)cc34)c3ccccc3n2)cc1`, the growth was 107% in the test with SK-MEL-2 melanoma; 29.8% with EKVX NSCLC; 18.1% with SN12C renal; 77.5% in the test on UO-31 renal; 106% with TK-10 renal; 42.8% in the test with ACHN renal. Moreover, the growth with CAKI-1 renal is 62.9%; with A498 renal, 187%; with CCRF-CEM leukemia, 92.4%; in the test on MOLT-4 leukemia it was 65.3%; with SR leukemia it was 56.8%; in the test on RPMI-8226 leukemia it was 103%. Besides, the growth was 16.8% with OVCAR-8 ovarian; 70% in the test with OVCAR-5 ovarian; 1.07% (active) with OVCAR-4 ovarian; 94.3% in the test on SK-OV-3 ovarian; 52.9% in the test with IGROV1 ovarian; 95.3% with OVCAR-3 ovarian. The growth is 32.1% in the test on HS 578T breast and 3.61% (active) with NCI/ADR-RES ovarian.

With `Cc1[nH]nc2ccc3nc(-c4cnn(CCO)c4)c4c(c3c12)CCCC4`, the growth with SK-MEL-2 melanoma is 21.1%; in the test with EKVX NSCLC, 27.2%; in the test on SN12C renal it was 32.3%; in the test on UO-31 renal, 21.5%; in the test on TK-10 renal it was 21.1%; with ACHN renal, 21.4%. The growth is 4.55% (active) in the test on CAKI-1 renal; -7.65% (active) in the test on A498 renal; 28.7% in the test with CCRF-CEM leukemia; 34% in the test with MOLT-4 leukemia; 13.8% in the test on SR leukemia; 33.8% with RPMI-8226 leukemia. In addition, the growth in the test on OVCAR-8 ovarian was 48.7%; in the test on OVCAR-5 ovarian, 90.4%; in the test with OVCAR-4 ovarian, 63.1%; in the test on SK-OV-3 ovarian, 9.64% (active); in the test on IGROV1 ovarian, 44.5%; with OVCAR-3 ovarian, 90.2%. Moreover, the growth with HS 578T breast was -2.52% (active); with NCI/ADR-RES ovarian it was 73.5%.
